These results are taken from PubChem BioAssay (Tox21).

The nature of assay [1]: qHTS assay to identify small molecule agonists of the TGF-beta/Smad signaling pathway - cell viability counter screen (AID 1346829). Further: top concentration of the series differs between compounds; nearly all actives have a fitted effect of over 45% in size. An outline of the steps: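 Here the cytotoxicity of library compounds is measured in SBE-bla HEK 293T cells treated for 5 hr, using CellTiter-Glo added to wells already read for the beta-lactamase reporter.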
(In general: In qHTS, concentration-response curves come from the screen itself.)

A short description of assay [2]: qHTS assay to identify small molecule agonists of the TGF-beta/Smad signaling pathway (AID 1346859; active means well fitted activation curve with a large enough effect in the signal ratio in the repeat runs, not every such curve was filed as active; the % refers to the signal ratio; further: series mostly up to about 77 µM). In short, it runs like this:
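Stable Smad binding element-beta-lactamase HEK 293T cells; 5 hr compound exposure at 37 C under 5% CO2; 2 hr room-temperature substrate step; fluorescence excited at 405 nm, collected at 460 nm and 530 nm.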

The target in assay [3] is Thyrotropin-releasing hormone receptor (Homo sapiens) (UniProt P34981). Briefly: qHTS assay to identify small molecule antagonists of the thyrotropin-releasing hormone receptor (TRHR) signaling pathway (AID 1346877; active means well fitted inhibition curve with a large enough effect in the repeat runs, not every such curve was filed as active; further: series mostly up to about 51 µM). An outline of the steps:
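Antagonism is measured as suppression of the calcium response to 1 nM TRH in TRHR-HEK293 cells that have been dye-loaded for 2 h at 37 °C after overnight plating. Each compound is tested at 15 concentrations in triplicate.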

Assay [4] in a line: Human pregnane X receptor (PXR) small molecule agonists, qHTS cell viability counter screen (AID 1346977). Further: nearly all actives have a fitted effect of over 50% in size. An outline of the steps:
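Readout is CellTiter-Fluor fluorescence from PXR-Luc HepG2 cells. Plated cells rested 5hr, then were treated with compounds for 24hr at 37C and 5% CO2, with reagent present during the last hour.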

The nature of assay [5]: Caspase-3/7 induction in HepG2 cells by small molecules, qHTS assay (AID 1346978). Further: nearly all actives have a fitted effect of over 15% in size. An outline of the steps: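 Wild-type HepG2 cells, 2,000/well, settled 5 hr at 37 C and 5% CO2, then compound-treated for 17 hr; caspase-3/7 activity read by luminescent Caspase-Glo 3/7 after 30 min at room temperature.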
Assay [6] in a line: Caspase-3/7 induction in CHO-K1 cells by small molecules, qHTS cell viability counter screen (AID 1346979). Further: nearly all actives have a fitted effect of over 35% in size. In short, it runs like this:
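To flag cytotoxic compounds, treated CHO-K1 wild-type cells were given CellTiter-Fluor at 16hr and read fluorescently after 1hr at 37C; the caspase-3/7 luminescence was measured in these same wells.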

Assay [7] in a line: Caspase-3/7 induction in CHO-K1 cells by small molecules, qHTS assay (AID 1346980). Further: nearly all actives have a fitted effect of over 15% in size. In short, it runs like this:
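Wild-type CHO-K1 cells exposed to compounds for 17hr at 37 C, 5% CO2. Caspase-3/7 activity then measured by Caspase-Glo 3/7 luminescence after 30min at room temperature.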

Assay [8] in a line: Caspase-3/7 induction in HepG2 cells by small molecules, qHTS cell viability counter screen (AID 1346981). Further: series mostly up to about 92 µM; nearly all actives have a fitted effect of over 30% in size. In short, it runs like this: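 Cell viability is measured as a cytotoxicity counter screen alongside the Caspase-Glo 3/7 readout in identical wells. Wild-type HepG2 cells are treated with test compounds for 16 hr at 37 C before CellTiter-Fluor addition and a 1-hr incubation.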

The target of assay [9] is Nuclear receptor subfamily 1 group I member 2 (Homo sapiens) (UniProt O75469). Briefly: Human pregnane X receptor (PXR) small molecule agonists, qHTS assay (AID 1346982). Further: nearly all actives have a fitted effect of over 35% in size. Further: potency means the concentration at half of the fitted maximal effect. An outline of the steps:
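Cells: HepG2 stably carrying PXR-Luc. Medium held 5% charcoal-stripped FBS. Compounds in DMSO added after 5 hr plating, incubated 24 hr, then luminescence quantified with ONE-Glo.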

The target of assay [10] is Cytochrome P450 2D6 (Homo sapiens) (UniProt P10635). The assay is described as follows: Cytochrome P450 Family 2 Subfamily D Member 6 (CYP2D6) small molecule antagonists: luciferase reporter qHTS assay (AID 1671196). Further: nearly all actives have a fitted effect of over 50% in size. Further: potency means the concentration at half of the fitted maximal effect. On activity change, negative = inhibition: series mostly up to about 120 µM. In short, it runs like this: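 Enzyme and proluciferin substrate were first combined with test chemical for 10 min at room temperature. Adding NADPH regeneration solution started a 1 h reaction, stopped with luciferin detection reagent and read by luminescence 20 min later.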
(In general: A reporter such as luciferase makes a cellular process visible.)

In assay [11] the target is Cytochrome P450 2C9 (Homo sapiens) (UniProt P11712). The assay is described as follows: Cytochrome P450 Family 2 Subfamily C Member 9 (CYP2C9) small molecule antagonists: luciferase reporter qHTS assay (AID 1671198). Further: nearly all actives have a fitted effect of over 50% in size. Further: potency means the concentration at half of the fitted maximal effect. On activity change, negative = inhibition: series mostly up to about 120 µM. An outline of the steps:
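P450-Glo proluciferin substrate with CYP2C9 enzyme; 10 min RT preincubation, then NADPH regeneration 1 h at 37C; luciferin detection reagent 20 min RT, luminescence in relative luminescence units.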

Assay [12] concerns the target Cytochrome P450 1A2 (Homo sapiens) (UniProt P05177). The assay is described as follows: Cytochrome P450 Family 1 Subfamily A Member 2 (CYP1A2) small molecule antagonists: luciferase reporter qHTS assay (AID 1671199). Further: nearly all actives have a fitted effect of over 50% in size. Further: potency means the concentration at half of the fitted maximal effect. On activity change, negative = inhibition: series mostly up to about 120 µM. In short, it runs like this: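 Compounds were incubated with CYP1A2 and a luminogenic proluciferin substrate for 10 min at room temperature before the reaction was started with NADPH regeneration solution. After 1 h, detection reagent was added and light output, proportional to CYP activity, was recorded.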

The target of assay [13] is Voltage-gated inwardly rectifying potassium channel KCNH2 (Homo sapiens) (UniProt Q12809). Briefly: Human Ether-a-go-go-Related Gene (hERG) channel small molecule antagonists: fluorescence cell-based qHTS assay (AID 1671200). An outline of the steps: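 Measured: Tl+ flux via fluorescence (480/540 nm) in hERG-expressing U2OS cells after 1 h dye loading at room temperature.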
In general terms: hERG is a cardiac potassium channel; its block is linked to QT prolongation.

Assay [14] has as its target Cytochrome P450 3A4 (Homo sapiens) (UniProt P08684). The assay is described as follows: Cytochrome P450 Family 3 Subfamily A Member 4 (CYP3A4) small molecule antagonists: luciferase reporter qHTS assay (AID 1671201). Further: nearly all actives have a fitted effect of over 50% in size. Further: potency means the concentration at half of the fitted maximal effect. On activity change, negative = inhibition: series mostly up to about 120 µM. In short, it runs like this:
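Setup: enzyme-substrate mix, compound pin transfer, 10 min RT. Reaction: NADPH regeneration solution, 1 h RT. Readout: detection reagent stops turnover, luminescence measured after 20 min, expressed in relative luminescence units.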

For assay [15], the target named is Thyrotropin-releasing hormone receptor (Homo sapiens) (UniProt P34981). The assay is described as follows: qHTS assay to identify small molecule agonists of the thyrotropin-releasing hormone receptor (TRHR) signaling pathway (AID 1346891; calls by dose curve;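 further: HEK293 cells expressing TRHR with calcium dye readout; series mostly up to about 58 µM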). An outline of the steps:
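In 1536-format, 1500 TRHR-Hek293 cells per well grew 18 h, took up calcium dye for 2 h at 37 °C, received compound, and were read kinetically; 15-point titrations, triplicates.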

The target of assay [16] is Cytochrome P450 2C19 (Homo sapiens) (UniProt P33261). The assay is described as follows: Cytochrome P450 Family 2 Subfamily C Member 19 (CYP2C19) small molecule antagonists: luciferase reporter qHTS assay (AID 1671197). Further: series mostly up to about 120 µM; nearly all actives have a fitted effect of over 65% in size. In short, it runs like this:
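Light output is proportional to CYP2C19 activity: proluciferin substrate is converted to luciferin, then detected by a luciferin detection reagent that also stops the 1 h, 37C NADPH-driven reaction. Ketoconazole serves as positive control.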

The target in assay [17] is Nuclear receptor subfamily 1 group I member 2 (Rattus norvegicus) (UniProt Q9R1A7). The assay is described as follows: Rat pregnane X receptor (rPXR) activation by small molecules, qHTS assay (AID 1346983). Further: nearly all actives have a fitted effect of over 20% in size. The following applies: rPXR luciferase reporter cells, One-Glo luminescence, 24 h; stronger effect = higher value. An outline of the steps:
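Cell-based rPXR activation assay: rPXR cells, 2,000 per well, rested 5hr at 37 C, then exposed to compounds in DMSO for 24 hr at 37 C. Luciferase activity read by One-Glo luminescence after 30 min at room temperature.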

For assay [18], the target named is Nuclear receptor subfamily 1 group I member 2 (Homo sapiens) (UniProt O75469). The assay is described as follows: CYP3A4 induction through human pregnane X receptor (PXR) by small molecules, qHTS assay (AID 1346984). Further: nearly all actives have a fitted effect of over 40% in size. In short, it runs like this: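 Quantitative HTS in DPX-2 cells, i.e. HepG2 transfected with PXR response element and CYP3A4-promoter luciferase. Compounds in DMSO incubated 24hr at 37C; then P450-Glo CYP3A4 substrate, 3uM final, 3hr; One-Glo luminescence.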

Assay [19] has the same target. Briefly: Human pregnane X receptor (PXR) activation by small molecules, qHTS assay (AID 1346985). Further: nearly all actives have a fitted effect of over 40% in size. An outline of the steps: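 DPX-2 cells (HepG2 co-transfected with a PXR response element and a CYP3A4-promoter luciferase construct) were seeded at 2,000 per well, rested 5 hr at 37C, then exposed to DMSO-dissolved compounds for 24 hr. Activation was read as luciferase luminescence.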

Unmarked numbers belong to inactive results. Results filed as inconclusive are left out. Activity calls are given as the source filed them. Unless noted, the call rests on the fitted dose curve; in most records, active means well fitted curve in the direction sought with a large enough effect in the repeat runs; inconclusive means weak or mixed curves; inactive means no such curve, though single readings can be large; an effect the other way counts as inactive or inconclusive.
On the % scale 0 is the no-effect control and ±100 the full control effect.

Thyrotropin-releasing hormone receptor (Homo sapiens), sequence (P34981 whole entry, looked up): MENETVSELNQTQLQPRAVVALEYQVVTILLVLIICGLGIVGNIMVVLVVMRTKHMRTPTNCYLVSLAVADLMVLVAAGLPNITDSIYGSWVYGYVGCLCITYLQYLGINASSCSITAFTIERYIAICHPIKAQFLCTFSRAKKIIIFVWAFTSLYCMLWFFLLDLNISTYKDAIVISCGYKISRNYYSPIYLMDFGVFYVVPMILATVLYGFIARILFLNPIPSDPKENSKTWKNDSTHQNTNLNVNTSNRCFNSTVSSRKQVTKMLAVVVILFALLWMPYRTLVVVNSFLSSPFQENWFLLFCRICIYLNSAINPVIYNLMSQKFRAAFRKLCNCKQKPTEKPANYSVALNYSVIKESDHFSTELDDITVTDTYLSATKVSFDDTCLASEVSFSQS
Cytochrome P450 2C9 (Homo sapiens), sequence (P11712 whole entry, looked up): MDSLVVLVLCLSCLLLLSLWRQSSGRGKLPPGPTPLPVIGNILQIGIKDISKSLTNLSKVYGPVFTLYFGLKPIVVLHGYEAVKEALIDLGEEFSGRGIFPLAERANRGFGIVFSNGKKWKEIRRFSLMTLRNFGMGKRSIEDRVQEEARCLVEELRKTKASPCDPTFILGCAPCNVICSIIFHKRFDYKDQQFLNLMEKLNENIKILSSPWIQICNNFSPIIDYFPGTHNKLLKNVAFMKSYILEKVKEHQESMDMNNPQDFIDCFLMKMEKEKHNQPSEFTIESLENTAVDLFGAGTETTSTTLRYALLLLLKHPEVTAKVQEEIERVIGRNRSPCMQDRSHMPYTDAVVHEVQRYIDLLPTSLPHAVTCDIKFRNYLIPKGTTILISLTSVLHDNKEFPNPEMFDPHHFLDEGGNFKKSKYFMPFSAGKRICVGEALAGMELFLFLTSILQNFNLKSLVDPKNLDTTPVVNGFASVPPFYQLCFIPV
Cytochrome P450 3A4 (Homo sapiens), sequence (P08684 whole entry, looked up): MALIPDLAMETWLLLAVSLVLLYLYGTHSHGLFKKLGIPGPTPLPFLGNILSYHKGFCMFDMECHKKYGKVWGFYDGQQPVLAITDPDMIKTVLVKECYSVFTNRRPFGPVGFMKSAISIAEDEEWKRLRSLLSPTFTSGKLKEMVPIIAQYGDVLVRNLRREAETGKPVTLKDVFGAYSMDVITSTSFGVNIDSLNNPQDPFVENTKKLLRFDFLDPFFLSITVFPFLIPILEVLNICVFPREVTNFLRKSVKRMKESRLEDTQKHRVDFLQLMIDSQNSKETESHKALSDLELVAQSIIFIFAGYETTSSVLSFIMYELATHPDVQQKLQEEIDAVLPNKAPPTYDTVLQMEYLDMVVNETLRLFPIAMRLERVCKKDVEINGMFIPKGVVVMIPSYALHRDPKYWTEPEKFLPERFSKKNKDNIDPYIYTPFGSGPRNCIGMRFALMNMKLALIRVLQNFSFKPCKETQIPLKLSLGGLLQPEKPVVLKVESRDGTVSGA
Voltage-gated inwardly rectifying potassium channel KCNH2 (Homo sapiens), sequence (Q12809 whole entry, looked up): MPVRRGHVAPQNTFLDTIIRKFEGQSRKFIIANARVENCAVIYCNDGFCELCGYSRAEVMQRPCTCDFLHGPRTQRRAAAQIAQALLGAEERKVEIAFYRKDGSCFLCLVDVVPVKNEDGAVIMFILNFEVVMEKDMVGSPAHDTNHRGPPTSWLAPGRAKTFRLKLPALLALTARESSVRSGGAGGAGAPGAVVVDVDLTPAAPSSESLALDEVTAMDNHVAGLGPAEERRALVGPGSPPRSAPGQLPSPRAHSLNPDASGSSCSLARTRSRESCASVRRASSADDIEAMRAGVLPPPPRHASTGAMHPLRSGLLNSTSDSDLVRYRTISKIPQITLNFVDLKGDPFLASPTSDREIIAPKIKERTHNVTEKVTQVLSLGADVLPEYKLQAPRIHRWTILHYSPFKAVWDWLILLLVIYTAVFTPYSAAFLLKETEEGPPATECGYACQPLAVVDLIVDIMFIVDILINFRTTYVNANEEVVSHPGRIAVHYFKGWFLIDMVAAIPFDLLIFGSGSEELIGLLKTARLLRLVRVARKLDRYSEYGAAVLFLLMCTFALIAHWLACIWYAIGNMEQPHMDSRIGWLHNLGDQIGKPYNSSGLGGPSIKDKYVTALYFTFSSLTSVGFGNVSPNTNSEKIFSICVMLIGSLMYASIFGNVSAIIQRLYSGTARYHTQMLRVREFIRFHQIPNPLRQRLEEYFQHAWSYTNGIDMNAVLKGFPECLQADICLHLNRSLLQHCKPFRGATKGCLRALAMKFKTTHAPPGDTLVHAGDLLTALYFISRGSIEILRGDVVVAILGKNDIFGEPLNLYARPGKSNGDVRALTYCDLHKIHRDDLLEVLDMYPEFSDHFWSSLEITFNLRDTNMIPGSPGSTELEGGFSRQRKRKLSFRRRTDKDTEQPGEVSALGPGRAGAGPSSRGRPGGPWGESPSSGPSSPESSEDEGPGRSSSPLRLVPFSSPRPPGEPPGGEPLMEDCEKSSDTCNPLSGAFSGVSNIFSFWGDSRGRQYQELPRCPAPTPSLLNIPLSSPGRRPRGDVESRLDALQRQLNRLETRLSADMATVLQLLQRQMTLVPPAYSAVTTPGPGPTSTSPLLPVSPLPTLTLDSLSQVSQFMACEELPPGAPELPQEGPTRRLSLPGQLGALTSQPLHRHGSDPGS
Cytochrome P450 2C19 (Homo sapiens), sequence (P33261 whole entry, looked up): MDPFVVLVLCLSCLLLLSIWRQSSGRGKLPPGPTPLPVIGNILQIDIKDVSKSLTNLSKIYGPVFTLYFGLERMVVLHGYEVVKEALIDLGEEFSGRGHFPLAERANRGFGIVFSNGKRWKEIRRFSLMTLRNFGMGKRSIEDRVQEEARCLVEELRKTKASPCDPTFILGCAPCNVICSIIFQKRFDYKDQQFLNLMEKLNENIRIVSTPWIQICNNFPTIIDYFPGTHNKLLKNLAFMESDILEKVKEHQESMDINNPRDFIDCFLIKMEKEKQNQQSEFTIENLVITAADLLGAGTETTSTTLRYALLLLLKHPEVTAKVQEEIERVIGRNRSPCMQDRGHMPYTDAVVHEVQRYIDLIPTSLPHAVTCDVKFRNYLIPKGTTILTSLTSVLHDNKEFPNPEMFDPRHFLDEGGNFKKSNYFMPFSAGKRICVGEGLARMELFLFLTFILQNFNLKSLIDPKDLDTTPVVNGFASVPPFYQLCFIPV
Cytochrome P450 2D6 (Homo sapiens), sequence (P10635 whole entry, looked up): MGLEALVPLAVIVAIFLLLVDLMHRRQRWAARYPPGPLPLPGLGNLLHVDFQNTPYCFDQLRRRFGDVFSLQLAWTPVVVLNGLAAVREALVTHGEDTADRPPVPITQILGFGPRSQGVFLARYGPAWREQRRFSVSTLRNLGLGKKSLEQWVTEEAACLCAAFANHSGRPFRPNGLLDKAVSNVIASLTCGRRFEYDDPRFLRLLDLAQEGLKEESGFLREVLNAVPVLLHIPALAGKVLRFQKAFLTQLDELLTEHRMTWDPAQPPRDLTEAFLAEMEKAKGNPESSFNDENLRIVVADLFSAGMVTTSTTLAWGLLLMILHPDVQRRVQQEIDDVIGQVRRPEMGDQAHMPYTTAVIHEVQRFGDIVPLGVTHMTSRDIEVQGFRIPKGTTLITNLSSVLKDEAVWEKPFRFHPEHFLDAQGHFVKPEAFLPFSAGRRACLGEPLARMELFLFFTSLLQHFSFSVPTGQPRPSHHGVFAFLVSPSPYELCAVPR
Cytochrome P450 1A2 (Homo sapiens), sequence (P05177 whole entry, looked up): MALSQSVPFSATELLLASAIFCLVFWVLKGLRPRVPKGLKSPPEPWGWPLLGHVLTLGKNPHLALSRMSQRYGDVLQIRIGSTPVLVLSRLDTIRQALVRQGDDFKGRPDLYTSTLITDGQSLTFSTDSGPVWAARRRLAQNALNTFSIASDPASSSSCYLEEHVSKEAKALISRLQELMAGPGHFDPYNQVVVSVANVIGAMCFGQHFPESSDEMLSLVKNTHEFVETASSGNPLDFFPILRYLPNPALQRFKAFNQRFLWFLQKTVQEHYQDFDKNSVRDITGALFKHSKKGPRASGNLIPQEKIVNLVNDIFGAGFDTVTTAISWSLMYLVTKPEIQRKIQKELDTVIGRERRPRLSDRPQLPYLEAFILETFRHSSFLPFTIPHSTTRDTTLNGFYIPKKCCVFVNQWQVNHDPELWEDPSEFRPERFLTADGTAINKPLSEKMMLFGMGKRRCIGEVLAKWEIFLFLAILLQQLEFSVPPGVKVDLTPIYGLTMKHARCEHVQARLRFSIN
Nuclear receptor subfamily 1 group I member 2 (Homo sapiens), sequence (O75469 whole entry, looked up): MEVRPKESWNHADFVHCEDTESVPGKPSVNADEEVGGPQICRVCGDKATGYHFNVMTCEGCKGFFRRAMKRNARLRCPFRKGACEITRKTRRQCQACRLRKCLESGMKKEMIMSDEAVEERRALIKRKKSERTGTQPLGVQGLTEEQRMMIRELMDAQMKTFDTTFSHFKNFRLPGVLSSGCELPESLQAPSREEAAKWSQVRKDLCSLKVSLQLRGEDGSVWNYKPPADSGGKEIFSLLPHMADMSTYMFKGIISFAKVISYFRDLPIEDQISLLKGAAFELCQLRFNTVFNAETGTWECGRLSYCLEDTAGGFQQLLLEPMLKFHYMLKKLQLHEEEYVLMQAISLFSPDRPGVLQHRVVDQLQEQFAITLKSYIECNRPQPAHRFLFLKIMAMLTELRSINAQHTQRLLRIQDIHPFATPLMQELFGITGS
Nuclear receptor subfamily 1 group I member 2 (Rattus norvegicus), sequence (Q9R1A7 whole entry, looked up): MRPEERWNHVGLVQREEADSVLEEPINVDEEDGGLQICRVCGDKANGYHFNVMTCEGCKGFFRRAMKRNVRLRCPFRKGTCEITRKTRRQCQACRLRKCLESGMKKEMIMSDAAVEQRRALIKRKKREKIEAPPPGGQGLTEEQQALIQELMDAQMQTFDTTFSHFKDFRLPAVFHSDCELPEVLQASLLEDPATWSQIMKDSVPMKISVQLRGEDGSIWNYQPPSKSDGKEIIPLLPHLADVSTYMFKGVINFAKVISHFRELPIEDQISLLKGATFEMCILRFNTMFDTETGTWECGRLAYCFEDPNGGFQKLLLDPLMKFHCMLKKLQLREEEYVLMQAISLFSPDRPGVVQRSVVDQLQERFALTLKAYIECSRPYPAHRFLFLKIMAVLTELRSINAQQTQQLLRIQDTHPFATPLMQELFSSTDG

`Cc1c(C(=O)c2c[nH]n(C)c2=O)ccc(S(C)(=O)=O)c1C1=NOCC1`: the outcome in assay [1], in assay [2], in assay [3], in assay [4], in [5] and in [7] was inactive. Also, in [8], the call was inactive. In addition, the Potency entry in assay [6], in assay [9], in assay [10], in assay [13] and in assay [14] was “inactive” each time. The results for the Potency in assay [11] and in assay [12] were 12.9 µM (active) and 14.5 µM (active), respectively.
Consider `C[C@H]1[C@@H](c2ccccc2)NC(=O)N1C`, for which the molecule was classed as inactive in assay [1], in assay [2], in assay [15], in assay [4], in assay [5] and in [7]. Besides, in assay [8], the molecule was called inactive. Further, the Potency result in assay [6], in [9], in [10], in assay [11], in assay [13] and in assay [14] was “inactive” in each case.
For the molecule `N#Cc1ccccc1O`, the call in assay [1], in assay [2], in [3], in [4], in [5] and in [7] was inactive. Also, in assay [8], the call was inactive. In addition, the Potency entry in assay [6], in [9], in assay [16], in [11], in assay [12] and in assay [13] was “inactive” in each case. For the same molecule, the Potency entry in assay [14] was “inactive”.
For the molecule `CCO[Si](CC)(OCC)OCC`, the molecule was classed as inactive in assay [1], in assay [2], in assay [3], in assay [4], in assay [5] and in assay [7]. Also, the outcome in [8] was inactive. The Potency result in [6], in assay [16] and in assay [12] was “inactive” throughout. The Potency in assay [9] was 15.4 µM (active); in assay [14], 7.1 µM (active).
On to `c1ccc2c(CC3=NCCN3)cccc2c1`, for which the molecule was classed as inactive in assay [1], in [2], in assay [4], in assay [5], in assay [7] and in assay [8]. Also, the Potency result in [6], in [9], in assay [18], in assay [19], in assay [16] and in assay [11] was “inactive” each time. The Potency entry in assay [12], in assay [13] and in assay [14] was “inactive” in each case. For the same molecule, the max activation in assay [17] was 14.1%. Moreover, the Potency in [10] is 9.77 µM (active).
`CCN(CC)CCN`: the molecule was classed as inactive in [1], in assay [2], in [4], in [5], in assay [7] and in assay [8]. Further, the Potency entry in assay [6], in assay [9], in [10], in [16], in assay [11] and in assay [12] was “inactive” in each case. The Potency entry in [13] and in assay [14] was “inactive” each time.
On to `[O]=[Mo](=[O])=[O]`, for which the activity change, negative = cytotoxicity in assay [1] was 7.35% [at 15.8 µM]; in [4], 1.91% [at 19 µM]; in [6], 3.86% [at 19 µM]; in assay [8], -3.34% [at 19 µM]. In addition, the results for the activation in [2] and in assay [9] were 0.212% [at 15.8 µM] and 1.34% [at 19 µM], respectively. Also, the caspase activation in [5] was 1.23% [at 19 µM]. Moreover, in assay [7], the caspase-3/7 activation is 0.334% [at 19 µM]. Moreover, the activity change, negative = inhibition in assay [10] was -4.35% [at 23.6 µM]; in assay [16], -2.98% [at 23.6 µM]; in assay [11] it was -0.296% [at 23.6 µM]; in assay [12], 2.53% [at 23.6 µM]; in [13], -1.28% [at 15.8 µM]; in assay [14] it was -5.3% [at 23.6 µM].
